From PubChem BioAssay AID1159580 (chemical genetic matrix, 2015)
Among all 5,500 compounds or so, about 2,000 (36%) were called active. Inconclusive results (about 18%) are left out. Rule as the data show it: active = normalized growth mostly below about 0.91 (no sharp cut-off); inconclusive = no clear call, values can overlap the other calls; inactive = mostly above about 0.92. The list shows a part of the results.

Assay: chemical genetic growth profiling, strain panel (AID 1159580);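 also: tested at 20 µM; growth read once vehicle control cultures reached saturation at 30 °C; 1 = growth at the plate median or of vehicle wells; lower values mean less growth of the strain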
Conditions: growth OD

Measured: normalized growth

CC(C)CCCC(C)C1CCC2C3CC[C@H]4CCCC[C@]4(C)C3CC[C@]12C (some centres not stated)
inactive: S. cerevisiae deletion strains, locus YJR075W, strain HOC1, hits give low values 0.965 | S. cerevisiae deletion strains, locus YKL009W, strain mrt4, hits give low values 1.01 | S. cerevisiae deletion strains, locus YKL068W, hits give low values 0.993 | S. cerevisiae deletion strains, locus YKL085W, strain MDH1 (second series), hits give low values 1.02 | S. cerevisiae deletion strains, locus YKL085W, strain MDH1, hits give low values 1.02 | S. cerevisiae deletion strains, locus YKL160W, strain elf1, hits give low values 0.998 | S. cerevisiae deletion strains, locus YKL190W, strain CNB1, hits give low values 0.98 | S. cerevisiae deletion strains, locus YKR001C, strain vps1, hits give low values 0.996 | S. cerevisiae deletion strains, locus YKR026C, strain gcn3, hits give low values 0.998 | S. cerevisiae deletion strains, locus YKR091W, strain srl3, hits give low values 1.02 | S. cerevisiae deletion strains, locus YLL001W, strain dnm1, hits give low values 1.02 | S. cerevisiae deletion strains, locus YLL026W, hits give low values 1.02 | S. cerevisiae deletion strains, locus YLL041C, strain sdh2, hits give low values 1.01 | S. cerevisiae deletion strains, locus YLR027C, strain aat2, hits give low values 1.01 | S. cerevisiae deletion strains, locus YLR039C, strain RIC1, hits give low values 0.951 | S. cerevisiae deletion strains, locus YLR058C, strain SHM2, hits give low values 0.967 | S. cerevisiae deletion strains, locus YLR102C, strain apc9, hits give low values 0.977 | S. cerevisiae deletion strains, locus YLR113W, strain HOG1, hits give low values 1.03 | S. cerevisiae deletion strains, locus YLR221C, strain rsa3, hits give low values 1.02 | S. cerevisiae deletion strains, locus YLR258W, strain gsy2, hits give low values 1.02 | S. cerevisiae deletion strains, locus YLR262C, strain YPT6 (second series), hits give low values 1.02 | S. cerevisiae deletion strains, locus YLR262C, strain YPT6, hits give low values 0.945 | S. cerevisiae deletion strains, locus YLR268W, strain sec22, hits give low values 0.966 | S. cerevisiae deletion strains, locus YLR320W, strain mms22, hits give low values 1.02 | S. cerevisiae deletion strains, locus YLR330W, strain CHS5, hits give low values 0.999 | S. cerevisiae deletion strains, locus YLR342W, strain FKS1 (second series), hits give low values 1.04 | S. cerevisiae deletion strains, locus YLR342W, strain FKS1, hits give low values 1.02 | S. cerevisiae deletion strains, locus YLR357W, strain rsc2, hits give low values 1.04 | S. cerevisiae deletion strains, locus YLR370C, strain arc18, hits give low values 1.02 | S. cerevisiae deletion strains, locus YLR371W, strain rom2, hits give low values 0.998 | S. cerevisiae deletion strains, locus YLR384C, strain iki3, hits give low values 1.02 | S. cerevisiae deletion strains, locus YLR418C, strain cdc73, hits give low values 0.952 | S. cerevisiae deletion strains, locus YML016C, strain PPZ1, hits give low values 0.986 | S. cerevisiae deletion strains, locus YML032C, strain rad52, hits give low values 1 | S. cerevisiae deletion strains, locus YML120C, strain ndi1, hits give low values 1.02 | S. cerevisiae deletion strains, locus YML124C, strain tub3, hits give low values 1 | S. cerevisiae deletion strains, locus YMR058W, strain fet3, hits give low values 1.01 | S. cerevisiae deletion strains, locus YMR078C, strain ctf18, hits give low values 0.99 | S. cerevisiae deletion strains, locus YMR125W, strain sto1, hits give low values 1.03 | S. cerevisiae deletion strains, locus YMR129W, hits give low values 1.02 | S. cerevisiae deletion strains, locus YMR205C, strain PFK2, hits give low values 1.04 | S. cerevisiae deletion strains, locus YMR223W, strain ubp8, hits give low values 1 | S. cerevisiae deletion strains, locus YMR231W, strain pep5, hits give low values 1.02 | S. cerevisiae deletion strains, locus YMR263W, strain SAP30, hits give low values 0.949 | S. cerevisiae deletion strains, locus YMR307W, strain GAS1, hits give low values 1.07 | S. cerevisiae deletion strains, locus YNL067W, strain RPL9B, hits give low values 0.953 | S. cerevisiae deletion strains, locus YNL071W, strain lat1, hits give low values 1.01 | S. cerevisiae deletion strains, locus YNL128W, strain TEP1, hits give low values 0.941 | S. cerevisiae deletion strains, locus YNL153C, strain GIM3, hits give low values 0.962 | S. cerevisiae deletion strains, locus YNL183C, strain NPR1, hits give low values 0.922 | S. cerevisiae deletion strains, locus YNL209W, strain ssb2, hits give low values 1.02 | S. cerevisiae deletion strains, locus YNL233W, strain BNI4, hits give low values 0.983 | S. cerevisiae deletion strains, locus YNL248C, strain rpa49, hits give low values 0.992 | S. cerevisiae deletion strains, locus YNL250W, strain rad50, hits give low values 0.986 | S. cerevisiae deletion strains, locus YNL271C, strain bni1, hits give low values 0.993 | S. cerevisiae deletion strains, locus YNL298W, strain CLA4, hits give low values 0.998 | S. cerevisiae deletion strains, locus YNL307C, strain MCK1, hits give low values 1.01 | S. cerevisiae deletion strains, locus YNL322C, strain KRE1 (second series), hits give low values 1.02 | S. cerevisiae deletion strains, locus YNL322C, strain KRE1, hits give low values 0.971 | S. cerevisiae deletion strains, locus YNR049C, strain mso1, hits give low values 1.02 | S. cerevisiae deletion strains, locus YNR052C, strain pop2, hits give low values 0.996 | S. cerevisiae deletion strains, locus YOL006C, strain TOP1, hits give low values 0.935 | S. cerevisiae deletion strains, locus YOL012C, strain htz1 1.86 | S. cerevisiae deletion strains, locus YOL147C, strain pex11, hits give low values 0.992 | S. cerevisiae deletion strains, locus YOR001W, strain rrp6, hits give low values 0.993 | S. cerevisiae deletion strains, locus YOR061W, strain CKA2, hits give low values 0.964 | S. cerevisiae deletion strains, locus YOR069W, strain VPS5, hits give low values 1.01 | S. cerevisiae deletion strains, locus YOR070C, strain gyp1, hits give low values 1.02 | S. cerevisiae deletion strains, locus YOR080W, strain dia2, hits give low values 1.02 | S. cerevisiae deletion strains, locus YOR083W, strain WHI5, hits give low values 0.991 | S. cerevisiae deletion strains, locus YOR106W, strain vam3, hits give low values 1.01 | S. cerevisiae deletion strains, locus YOR136W, strain idh2, hits give low values 1 | S. cerevisiae deletion strains, locus YOR144C, strain elg1, hits give low values 0.981 | S. cerevisiae deletion strains, locus YOR184W, strain ser1, hits give low values 1.01 | S. cerevisiae deletion strains, locus YOR231W, strain MKK1, hits give low values 0.992 | S. cerevisiae deletion strains, locus YOR265W, strain rbl2, hits give low values 1.02 | S. cerevisiae deletion strains, locus YOR270C, strain vph1, hits give low values 1.03 | S. cerevisiae deletion strains, locus YOR290C, strain snf2, hits give low values 0.984 | S. cerevisiae deletion strains, locus YOR316C, strain cot1, hits give low values 0.981 | S. cerevisiae deletion strains, locus YPL051W, strain arl3, hits give low values 0.997 | S. cerevisiae deletion strains, locus YPL055C, strain LGE1, hits give low values 0.934 | S. cerevisiae deletion strains, locus YPL078C, strain atp4, hits give low values 0.996 | S. cerevisiae deletion strains, locus YPL106C, strain sse1, hits give low values 1.05 | S. cerevisiae deletion strains, locus YPL240C, strain hsp82, hits give low values 1 | S. cerevisiae deletion strains, locus YPL241C, strain CIN2, hits give low values 0.993 | S. cerevisiae deletion strains, locus YPL256C, strain CLN2, hits give low values 0.978 | S. cerevisiae deletion strains, locus YPR119W, strain clb2, hits give low values 0.999 | S. cerevisiae deletion strains, locus YPR141C, strain kar3, hits give low values 0.966 | S. cerevisiae deletion strains, locus YPR163C, strain tif3, hits give low values 1 | S. cerevisiae deletion strains, locus YPR167C, strain met16, hits give low values 0.982 | S. cerevisiae deletion strains, strain wtn01, hits give low values 0.982 | S. cerevisiae strains, strain wild type, hits give low values 0.984
